Results published in PubChem BioAssay (NCI).
“And” between values parts separate entries of the source, which are not always exact repeats. Identical values can stand only once. About 83,000 compounds went through this panel and 20% of them were active in at least one assay; those are over-represented in the sample as a whole.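 Each cell line was grown in a 96-well plate and treated with one concentration of compound for 48 hours. Values below 10 were considered active.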 Unmarked numbers belong to inactive results. The source made the active and inactive calls.

Test system: RPMI-8226 leukemia
Test: NCI-60 one-dose screen, 48 h (100 = growth as untreated, 0 = no growth, -100 = all killed)
Details: 10 µM unless noted
Protocol: Growth inhibition of the RPMI-8226 human tumor cell line is measured as a screen for anti-cancer activity. Cells are grown in 96 well plates and exposed to the test compound for 48 hours. Compounds are tested at a single concentration, which is 10^-5 M for most compounds. The reported endpoint is percent growth (GI% or GIPRCNT), where numbers from 0 - 100% represent growth inhibition, and numbers from -100% - 0 represent cell death. For example, a value of 40 represents 60% growth inhibition. A value of 0 means no net growth occurred over the course of the experiment. A value of -40 indicates 40% of cells at the beginning of the experiment died by the end of the experiment. A value of -100 means all cells are dead at the end of the experiment.
NCI-60 Human Tumor Cell Lines Screen was performed using the standard one-dose NCI protocol, which is described in more detail at https://dtp.cancer.gov/discovery_development/nci-60/default.htm.
Compounds with GIPRCNT values below 10 were considered active. Activity score was based on GIPRCNT using the following formula: […]
Score is 0 for GIPRCNT values of 100 or above, 50 for GIPRCNT values of 0, and 100 for GIPRCNT values of -100.

| SMILES | growth |
| --- | --- |
| O=C1C=CC(n2cc(F)c(=O)[nH]c2=O)O1 (stereo not given) | 62% |
| CCN(CC)C(CC(=O)c1ccccc1)C(=O)c1ccccc1 (stereo not given) | 86.5% |
| N#Cc1ccc(/C=C/C(=O)c2ccccc2)cc1 | -35.6% (active) and -54.9% (active) |
| NNc1ncnc2cccc(Cl)c12 | 94.9% |
| CCCCOC1NC(=O)NC(=O)C1(F)C(=O)OCC (stereo not given) | 71.8% and 53.1% |
| COc1ccc(CCN=Cc2ccc(Cl)cc2)cc1OC | 108% |
| COc1ccc(/C=N/NC(N)=S)cc1 | 88.9% |
| N=c1sc2ccccc2n1CC(=O)O | 93.7% |
| CCc1ccc(OC(=O)CCl)cc1 | 111% |
| Cc1nc(Nc2ccc(Cl)cc2)c2cnn(-c3ccccc3)c2n1 | 108% |
| COC(=O)CCOc1ccccc1 | 92.7% |
| O=C(/C=C/C=C/c1ccc2c(c1)OCO2)N1CCCCC1 | 102% and 124% |
| COc1cc(NCCCCCNC(C)C)c2ncccc2c1 | 107% and 98.1% |
| Cc1ccc(N)cc1S(=O)(=O)O | 103% and 102% |
| CCOC(=O)CN1CCC(C(=O)OCC)CC1 | 95.8% |
| CCOC(=O)C1=CC(=O)CC(C)(C)O1 | 92.8% and 111% |
| O=C1C=CC[C@H](/C=C/c2ccccc2)O1 | -34.8% (active) |
| CN(C)CC(CN(C)C)C(O)c1ccccc1 (stereo not given) | 108% |
| O=C(c1ccncc1)c1c(Cc2ccccc2)ccc2ccccc12 | 85.1% |
| Cn1c(N)c(N=O)c(=O)n(C)c1=O | 104% and 116% |

| SMILES | growth |
| --- | --- |
| CC(CN(C)C)CN1c2ccccc2Sc2ccccc21 (stereo not given) | 74.9% |
| CCCCCc1cc[n+](CC(=O)c2ccccc2)cc1 | 104% and 107% |
| C/C(=C\c1ccccc1)C(O)C(=O)c1nc2ccc([N+](=O)[O-])cc2[nH]c1=O (stereo not given) | 90.2% |
| CCn1c2ccc(N(C)C)cc2c2cc(N(C)C)ccc21 | 80.4% |
| Cc1onc(-c2c(F)cccc2Cl)c1-c1ncc(-c2ccc(Cl)cc2)o1 | 26.2% and 23.4% |
| Cc1c(Cl)c(C)c(Cc2c(C)c(Cl)c(C)c(Cl)c2O)c(O)c1Cl | 10% |
| CCOc1ccc(/C=C\C(=O)O)cc1 | 113% |
| COc1ccc(C(=O)C(O)c2ccc(OC)cc2)cc1 (stereo not given) | 112% and 106% |
| Cc1c(Cl)cc(Cl)c(N)c1Cl | 98.1% |
| CC1=CC(=O)c2cccc(NC3=NCCO3)c21 | 91.6% |
| Cc1cc(=NO)cc(C)n1O | 103% |
| S=c1ccc2ccccc2[nH]1 | 109% and 104% |
| CCN(CC)CCO/N=C1\CC(c2ccc(OC)c(OC)c2)Oc2ccccc21 (stereo not given) | 87.8% |
| Cc1ccc2cccc([N+](=O)[O-])c2n1 | 111% and 92.8% |
| CC(O)CCNC(c1ccccc1)C(O)c1ccccc1 (stereo not given) | 89.7% |
| CC(=O)Oc1cc(C(C)C)c(OCCN(C)C)cc1C | 123% and 105% |
| CC(=O)Nc1cscc1NC(C)=O | 95.8% |
| CN1C2C=CC(=O)C1C1C(=O)N(c3ccccc3)C(=O)C12 (stereo not given) | 37.5% |
| Cc1cc(O)c(C(C)C)cc1N=O | 97.2% |
| Cc1ccc(S(=O)(=O)n2ccnc2)cc1 | 100% |
